Screens deposited in PubChem by National Center for Advancing Translational Sciences (NCATS).
RECQ1 inh = qHTS Assay for Inhibitors of RecQ-Like Dna Helicase 1 (RECQ1). RECQ1 DNA unwinding, red fluorescence kinetic read. Potency, µM (titrated, usually from 57.3 µM), without a hit: top-dose activity, negative = inhibition, hits mostly inhibitors. 0.54% of 240,000 active;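 also: plate controls were vehicle for no effect and no enzyme for full effect; nearly all actives have a fitted effect of over 30% in size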
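50 nM RECQ1T1 preincubated 15 min with compound in Tris pH 8.0 buffer with MgCl2, DTT, Tween-20 and 2.5 ug/ml poly(dI-dC); started with 200 nM TAMRA/BHQ-2 forked duplex and 2 mM ATP. Unwinding read as fluorescence (525/598 nm), two reads 2 h apart.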
BLM helicase inh = qHTS Assay for Inhibitors of Bloom's syndrome helicase (BLM); Potency, µM (doses to about 56.1 µM), for inactives: at the highest dose activity change, negative = inhibition, actives largely listed as inhibitors; 0.2% of 350,000 active; recombinant BLM DNA unwinding, fluorescence dequenching; AID 2528, 2010; RecQ-like DNA helicase BLM (Homo sapiens), P54132;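 also: plate controls were vehicle for no effect and no enzyme for full effect; nearly all actives have a fitted effect of over 35% in size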
APE1 inh-1 = qHTS Assay for Inhibitors of the Human Apurinic/apyrimidinic Endonuclease 1 (APE1); recombinant APE1, TAMRA/BHQ-2 abasic DNA cleavage fluorescence; Potency, µM (highest dose often 65.8 µM), for inactives: at the highest dose activity change, negative = inhibition, hits mostly inhibitors; 0.35% of 350,000 active;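 also: plate controls were vehicle for no effect and reference inhibitor for full effect; nearly all actives have a fitted effect of over 55% in size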
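APE1 at 0.75 nM preincubated 15 min at room temperature with compound. Reaction then started with 50 nM double-stranded THF-abasic substrate labelled with TAMRA/BHQ-2, and 525/598 nm fluorescence read kinetically. Activity taken as third-minus-first read difference, normalized to DMSO and NSC13755 controls.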
L3MBTL1 block = qHTS Assay for the Inhibitors of L3MBTL1; Lethal(3)malignant brain tumor-like protein 1 (Homo sapiens), Q9Y468; 0.66% of 230,000 active; AID 485360, 2010; Potency, µM (doses to about 57.1 µM), without a hit: at the top dose activity, negative = inhibition, actives largely listed as inhibitors; AlphaScreen L3MBTL1–H3K9me1 peptide binding; also: nearly all actives have a fitted effect of over 60% in size
Target sequence (Q9Y468 whole entry, looked up): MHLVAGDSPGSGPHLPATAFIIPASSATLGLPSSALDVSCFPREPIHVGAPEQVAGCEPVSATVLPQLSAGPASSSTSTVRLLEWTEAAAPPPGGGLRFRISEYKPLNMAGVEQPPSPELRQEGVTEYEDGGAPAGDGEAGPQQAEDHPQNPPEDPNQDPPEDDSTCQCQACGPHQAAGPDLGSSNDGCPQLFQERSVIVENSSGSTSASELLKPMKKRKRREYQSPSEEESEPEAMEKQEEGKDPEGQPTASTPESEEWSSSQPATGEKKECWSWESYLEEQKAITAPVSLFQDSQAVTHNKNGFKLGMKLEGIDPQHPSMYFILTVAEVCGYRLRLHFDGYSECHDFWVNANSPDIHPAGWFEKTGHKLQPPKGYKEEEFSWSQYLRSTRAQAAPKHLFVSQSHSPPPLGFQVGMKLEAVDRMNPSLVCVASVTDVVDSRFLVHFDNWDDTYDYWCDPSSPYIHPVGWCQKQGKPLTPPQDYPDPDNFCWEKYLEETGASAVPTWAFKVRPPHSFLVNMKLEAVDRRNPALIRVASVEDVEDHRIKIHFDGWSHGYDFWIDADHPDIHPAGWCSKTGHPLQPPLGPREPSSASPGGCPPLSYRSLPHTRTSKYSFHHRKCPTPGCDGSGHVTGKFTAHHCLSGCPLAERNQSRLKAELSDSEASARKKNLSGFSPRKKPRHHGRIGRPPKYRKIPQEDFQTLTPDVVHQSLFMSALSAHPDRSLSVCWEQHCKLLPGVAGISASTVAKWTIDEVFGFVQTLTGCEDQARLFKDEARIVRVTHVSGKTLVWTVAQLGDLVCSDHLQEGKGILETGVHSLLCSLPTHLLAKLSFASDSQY
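AlphaScreen assay: L3MBTL1 (50 nM final) was preincubated 30 min at room temperature with biotinylated H3(1-15)K9me1 peptide (75 nM final), then 30 min with library compounds; streptavidin donor and nickel chelate acceptor beads (10 ug/mL final) added, 30 min dark.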
WRN helicase inh = qHTS for Inhibitors of WRN Helicase. AID 651768, 2012. Potency, µM (titrated, usually from 114 µM), for inactives: at the highest dose activity change, negative = inhibition, hits mostly inhibitors. WRN helicase unwinding, fluorescent forked duplex, kinetic. 0.46% of 360,000 active. Bifunctional 3'-5' exonuclease/ATP-dependent helicase WRN (Homo sapiens), Q14191; also: nearly all actives have a fitted effect of over 55% in size
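Enzyme (20 nM final) and test compound sit together 15 min at room temperature before substrate addition. Substrate is a single-forked duplex oligonucleotide (100 nM) labelled with fluorophore and quencher, with 2 mM ATP; helicase unwinding raises red fluorescence, read kinetically.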
APE1 dye cs = Counterscreen for APE1 Inhibitors: Fluorescent Dye Displacement Assay. shares compounds with APE1 inh-1. DNA fluorescent dye displacement counterscreen, fluorescence. Potency, µM (titrated, usually from 28.5 µM), for the others: top-dose activity change, negative = inhibition, hits mostly inhibitors. 7% of 480 active;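 also: loss of thiazole orange fluorescence as the dye is displaced from duplex DNA; 0% = ThO with dsDNA and no compound and -100% = ThO without dsDNA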
EndoIV counter = Counterscreen for APE1 Inhibitors: qHTS Assay for Inhibitors of Endonuclease IV. Potency, µM (titrated, usually from 27.1 µM), inactives show at the highest dose activity change, negative = inhibition, usual class: inhibitors. E. coli Endo IV, fluorogenic AP-site DNA cleavage. 4% of 560 active. shares compounds with APE1 inh-1;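 also: plate controls were uninhibited enzyme wells for no effect and no enzyme buffer wells for full effect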
APE1 inh-2 = Confirmation qHTS Assay for Inhibitors of the Human Apurinic/apyrimidinic Endonuclease 1 (APE1) | shares compounds with APE1 inh-1 | purified APE1, fluorogenic abasic-site DNA cleavage | Potency, µM (top dose mostly 57.1 µM), inactives show at the top dose activity change, negative = inhibition, usual class: inhibitors | 44% of 750 active; also: nearly all actives have a fitted effect of over 30% in size
APE1 FP inh = qHTS FP-Based Assay for Inhibitors of the Human Apurinic/apyrimidinic Endonuclease 1 (APE1); Potency, µM (titrated, usually from 28.5 µM), inactives show top-dose activity, negative = inhibition, usual class: inhibitors; 7% of 480 active; APE1 binding to TAMRA-labelled double-stranded DNA, fluorescence polarization displacement; AID 2573, 2010; shares compounds with APE1 inh-1
* = called active by the depositor; i = inactive; ? = inconclusive; nt = no result shown; [ ] = dose if it differs, or a comment. Shown are actives, neighbours in structure and some others; about 0.92% of the full set was active somewhere. Calls follow the shape of the dose curve; as a rule, active = well fitted curve in the direction sought with a large enough effect; inconclusive = small, poorly fitted or top-dose-only effect, or another doubt; inactive = no such curve, though single readings can be large; an effect the other way counts as inactive or inconclusive. Unless noted, % is scaled to controls: 0 for no effect and ±100 for the full control effect; potency is read from the fitted curve at half-maximal effect.

SMILES	RECQ1 inh	BLM helicase inh	APE1 inh-1	L3MBTL1 block	WRN helicase inh	EndoIV counter	APE1 inh-2	others
Cc1ccc2nsnc2c1S(=O)(=O)Nc1cccc2cccnc12	-11%	-6%	-3%	nt	nt	nt	nt
C=CCCCCCC	-6%	nt	4%	nt	nt	nt	nt
COc1ccc(/C=N/NC(=O)c2cccc(NC(=O)c3ccc(F)cc3)c2)c(C(=O)O)c1OC	i	-12%	15%	nt	-19%	nt	-9%
c1ccc(-c2nn[nH]n2)c(Nc2cccc3c2CCCC3)c1	2%	-19%	?	nt	nt	nt	nt
Cc1ccc2nc(/C(C#N)=C/c3ccc(-c4ccccc4C(=O)O)o3)[nH]c2c1	nt	-11%	?	nt	-18%[11.6 µM]	nt	nt
O=C(Nc1ccc([N+](=O)[O-])cc1)Nc1ccc2[nH]c(=O)[nH]c2c1	-27%	-24%	?	3%	-23%	-3%	?	APE1 dye cs=-18%;APE1 FP inh=11%
COc1cccc(NC(=O)Cn2cc(C(=O)c3ccc(C)cc3)c(=O)c3cc(OC)ccc32)c1	nt	?	9%	-3%	nt	nt	nt
Oc1ccc(-c2csc(Nc3ccccn3)n2)cc1O	nt	-17%	-23%	?	-10%[11.6 µM]	nt	nt
Oc1cc2c(cc1O)C(c1ccccc1)CNCC2 (stereo unspecified)	-7%	-16%	1%	nt	6%	nt	nt
CNc1ccncc1S(=O)(=O)NC	-20%	1%	-2%	3%	8%	nt	nt
COc1ccccc1-c1nn2c(-c3ccco3)nnc2s1	-17%	-8%	-9%	?	-16%	nt	nt
CC(=O)OC1CC2C(C)(C)C(O)CC[C@@]2(C)C2CC[C@@]3(C)C(c4ccoc4)OC(=O)C4OC43[C@]12C (stereo partly specified)	-6%	-3%	?	nt	nt	1%[57.1 µM]	?	APE1 dye cs=1%[57.1 µM];APE1 FP inh=0%[57.1 µM]
COc1ccc(-c2cnnc(N/N=C/c3ccc(O)c(O)c3)n2)cc1	16µM*	-16%	20µM*	?	?	29%	-12%[24.4 µM]	APE1 dye cs=?;APE1 FP inh=15%
CNc1nc(C#N)nc(Nc2ccccc2)n1	13%	-4%	?	nt	nt	nt	nt
CN1[C@@H]2CC[C@H]1CC(OC(=O)c1c[nH]c3ccccc13)C2 (stereo partly specified)	-5%	-6%	-4%	nt	14%	nt	nt
CC(C)(C)n1ncc2c(=O)n(Cc3cccc(F)c3)cnc21	nt	nt	1%	nt	nt	nt	nt
COc1ccc(NS(=O)(=O)c2ccc(O)c(C(=O)OCC(=O)NC(C)C3CC4CCC3C4)c2)cc1 (stereo unspecified)	-14%	-12%	22µM*	-13%	9%	-6%	?	APE1 dye cs=?;APE1 FP inh=?
CN1C(=O)S/C(=C/c2cccn2-c2cccc(C(=O)O)c2)C1=O	1%	-1%	?	?	-6%[11.6 µM]	1%	?	APE1 dye cs=?;APE1 FP inh=?
Cc1cccc(C)c1-n1c(SCC(=O)NCCCCCC(=O)O)nnc1-c1cccc([S+](=O)([O-])N2CCCC2)c1	nt	nt	37%	nt	nt	nt	nt
O=[N+]([O-])c1cccc2c[nH]nc12	28µM*	-27%	6.3µM*	nt	nt	-47%[57.1 µM]	13µM*
CC(C)(C)n1ncc2c(=O)n(Cc3cc(Cl)ccc3Cl)cnc21	nt	nt	-3%	nt	nt	nt	nt
CCCCCCCCCCCCCCCC[N+](C)(C)Cc1ccccc1	nt	88%	nt	nt	nt	nt	nt
O=C(Nc1ccc2nc(-c3ccco3)c(-c3ccco3)nc2c1)N1CCCCCC1	5.6µM*	5.6µM*	3.5µM*	3.5µM*	13µM*	?	4µM*	APE1 dye cs=?;APE1 FP inh=13µM*
NS(=O)(=O)c1ccc(N/N=C/c2ccc(O)c(O)c2O)c([N+](=O)[O-])c1	3.2µM*	16µM*	2µM*	2.8µM*	?	23%	5.6µM*	APE1 dye cs=13µM*;APE1 FP inh=-9%
CO/N=C(/C(=O)N[C@@H]1C(=O)N2C(C(=O)O)=C(CSc3cnns3)CS[C@H]12)c1csc(N)n1	nt	2%	nt	nt	nt	nt	nt
